Reference: PubChem BioAssay (NCI)
About 83,000 compounds went through this panel and 20% of them were active in at least one assay; those are over-represented in the sample as a whole.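 In brief: 96-well plates, 48 h treatment, single concentration, percent growth endpoint.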 A number with no mark means an inactive call. Active and inactive are the calls of the source. Rule for the calls: active = growth percent below 10; inactive = the rest.

Tested on: HL-60(TB) leukemia
Assay: NCI-60 one-dose screen, 48 h (100 = growth as untreated, 0 = no growth, -100 = all killed)
Details: 10 µM unless noted

Row | Structure (SMILES) | growth
1 | Cc1cnc(Nc2ccc(N3CCN(C)CC3)cc2)nc1Nc1ccc(Cl)c(NS(=O)(=O)C(C)(C)C)c1 | -13.4% (active)
2 | C[C@H]1[C@@H]2[C@H]3CC[C@@H]4[C@@]5(C)Cc6c([nH]c7ccccc67)C(C)(C)[C@@H]5CC[C@@]4(C)[C@]3(C)CC[C@]23CO[C@]1(C)[C@@H](C(=O)/C=C/c1ccccn1)C3 | 72.4%
3 | COc1cccc(-c2cc3c(O)cc(C#N)cc3[nH]2)c1 | 21.3%
4 | COc1ccc2c(c1)CC[C@@H]1[C@@H]2CC[C@]2(C)C3C(=CCC4C(=O)N(c5ccccc5)C(=O)C43)C[C@@H]12 (stereo not given in full) | 81.6%
5 | CN1C(=O)C2(NN=C(c3cccc4ccccc34)S2)c2ccccc21 (stereo not given) | 34.7%
6 | O=c1c2cnn(-c3ccccc3)c2n2c(CN3CCOCC3)nnc2n1-c1ccccc1 | 102%
7 | C=C(C)Cn1c(SCC(=O)c2cccs2)nc2sc3c(c2c1=O)CCCC3 | 63.2%
8 | O=C(O)c1ccc(-n2cc(/C=N/Nc3ccccc3F)c(-c3ccc(O)cc3)n2)cc1 | 45%
9 | COC(=O)c1cnc2c(c1)Oc1ccc(Cl)cc1-c1cc(C)nn1-2 | 95.9%
10 | CCN(CC)CCN(CCN(CC)CC)c1ccccc1 | 87.9%
11 | O=C1C=CC(O)=CC1=P(c1ccccc1)(c1ccccc1)c1ccccc1 | 97.8%
12 | CC/C=C\C/C=C\C[C@H](O)C/C=C1/C(=O)C=C[C@H]1C/C=C\CCC(=O)OC | 1.46% [8.25 µM] (active)
13 | Cc1ccc(Oc2c(/C=N/NC(=O)Cn3c(=O)sc4ccccc43)c(C)nn2-c2ccccc2)cc1 | 4.2% (active)
14 | O=C(Nc1ccccc1C(=O)N/N=C(\c1ccccc1)c1ccccn1)c1ccc(F)cc1 | -1.1% (active)
15 | CCCCCCCCCCCCCCCCCCNCc1ccc(Cl)cc1 | -65.8% (active)
16 | COc1cc(C=Nc2oc(-c3ccccc3)c(-c3ccccc3)c2C#N)cc(CN2CCCC2)c1O | 102%
17 | C=C(CNCCO)[C@@H]1CC[C@]2(CO)CC[C@]3(C)[C@H](CC[C@@H]4[C@@]5(C)CCC(N)C(C)(C)[C@@H]5CC[C@]43C)[C@@H]12 (stereo not given in full) | 32.4%
18 | NS(=O)(=O)Oc1ccc(NC(=O)C23CC4CC(CC(C4)C2)C3)cc1Cl | 100%
19 | C=C(C)[C@@H]1CC[C@]2(C(=O)NNC(=O)c3cccnc3)CC[C@]3(C)[C@H](CC[C@@H]4[C@@]5(C)CCCNC(C)(C)[C@@H]5CC[C@]43C)[C@@H]12 | 66.9%
20 | COc1cc(OC)c(/C=C/C(=O)c2c(O)cc(OC)c(C3CCN(C)CC3)c2OC)c(OC)c1 | -35.6% (active)

Row | Structure (SMILES) | growth
21 | COC(=O)/C=C/c1cc(OC(C)=O)c2c(c1)C(C(=O)OC)C(c1ccc(OC(C)=O)c(OC(C)=O)c1)O2 (stereo not given) | -35% (active)
22 | CN1CCCc2cc(/C=C3/SC(=S)N(CCc4ccc(O)cc4)C3=O)ccc21 | 8.87% (active)
23 | C/C=C/C/C=C/[C@H](C)C[C@H](O)[C@@H]1C[C@@H]2O[C@H]2/C=C/[C@H](O)[C@@H](O)/C=C/C[C@H](C)CC(=O)O1 | 76.6%
24 | O=C1/C=C/[C@@H](O)[C@@H]2C[C@@H](O)C[C@H]2/C=C/CCC[C@H](CCc2ccc(NC(=S)Nc3ccc4c(c3)C(=O)OC43c4ccc(O)cc4Oc4cc(O)ccc43)cc2)O1 | 4.65% (active)
25 | COc1cc(/C=C2\C(=O)Nc3ccc(Br)cc32)cc(OC)c1OC | 73.5%
26 | Cl.Fc1c[c-]c(-c2ccccn2)c(F)c1.[Pt].c1ccc([PH+](CC[PH+](c2ccccc2)c2ccccc2)c2ccccc2)cc1 | -29.2% (active)
27 | Nc1nc(Nc2ccc([N+](=O)[O-])cc2O)nc(C(Cl)(Cl)Cl)n1 | 6.38% (active)
28 | O=C(Nc1ccc(-n2cc(-c3ccncc3)c(-c3ccc(Cl)c(O)c3)n2)cc1)N1CCOCC1 | 108%
29 | COc1cc(-c2ccc(-c3ccc(C(=N)N)nc3)s2)cc(OC)c1OC | -40.6% (active)
30 | C=C(C)[C@@H]1CC[C@]2(C)[C@H](C=CC3=C4C[C@@](C)(CO)CC[C@]4(C)CC[C@]32C)[C@@]1(C)CCCN | -58% (active)
31 | c1ccc(CN2COc3c(ccc4c3OCN(Cc3ccccc3)C4)C2)cc1 | -19% (active)
32 | COc1cc(-c2nn(-c3ccccc3)cc2-c2ccnc(NCCNS(=O)(=O)c3ccc(Cl)cc3)n2)ccc1Cl | -35.9% (active)
33 | COc1cnccc1-c1nc2ccc3[nH]ncc3c2c2c1CCCC2 | 35.1%
34 | O=C1c2c(c3c4cc(Br)ccc4[nH]c3c3ccc4ccccc4c23)C(=O)N1O | 116%
35 | COc1cc(-c2cc(/C=C3\C(=O)Nc4cc(Cl)ccc43)[nH]n2)cc(OC)c1OC | -34.9% (active)
36 | O=C(CSc1ncccc1C(=O)O)Nc1ccc(Oc2ccccc2)cc1 | 87.5%
37 | CCN(CC)Cc1cc(Nc2c3ccc(Cl)cc3nc3ccc(OC)cc23)ccc1O | 72.5%
38 | Cc1ccc(NCc2cn(-c3ccc(C(=O)O)cc3)nc2-c2ccc(C(=O)O)cc2)cc1 | 106%
39 | C=C1C(=O)O[C@H]2[C@H]1CC/C(CNS(=O)(=O)c1ccc3ccccc3c1)=C\CC[C@@]1(C)O[C@@H]21 | -48.4% (active)
40 | Cc1nc(NC(=O)COc2cccc(/C=C3\COc4ccccc4C3=O)c2)sc1C | -61.4% (active)
